Assay results: PubChem BioAssay (Tox21)
The source made the active and inactive calls. A call without a number means that no potency is given here. Calls follow the shape of the full dose curve.

Molecular target: Acetylcholinesterase (Homo sapiens) (UniProt P22303)
Assay: Acetylcholinesterase (AChE) small molecule antagonists: enzyme-based qHTS assay with human liver microsomes (AID 1347399); also: nearly all actives have a fitted effect of over 60% in size
Conditions: Potency: qHTS inhibition; outcome: qHTS inhibition; series mostly up to 115 µM
Procedure, shortened: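 Recombinant human AChE (50 mU/mL in the enzyme mix) and human liver microsomes (0.25 mg/mL final) were preincubated with compound and NADPH (0.25 mg/mL final) for 30 min at 37 C. Acetylthiocholine/DTNB was then added; thiocholine was read colorimetrically after 10 min at room temperature.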

Acetylcholinesterase (Homo sapiens), sequence (P22303 whole entry, looked up): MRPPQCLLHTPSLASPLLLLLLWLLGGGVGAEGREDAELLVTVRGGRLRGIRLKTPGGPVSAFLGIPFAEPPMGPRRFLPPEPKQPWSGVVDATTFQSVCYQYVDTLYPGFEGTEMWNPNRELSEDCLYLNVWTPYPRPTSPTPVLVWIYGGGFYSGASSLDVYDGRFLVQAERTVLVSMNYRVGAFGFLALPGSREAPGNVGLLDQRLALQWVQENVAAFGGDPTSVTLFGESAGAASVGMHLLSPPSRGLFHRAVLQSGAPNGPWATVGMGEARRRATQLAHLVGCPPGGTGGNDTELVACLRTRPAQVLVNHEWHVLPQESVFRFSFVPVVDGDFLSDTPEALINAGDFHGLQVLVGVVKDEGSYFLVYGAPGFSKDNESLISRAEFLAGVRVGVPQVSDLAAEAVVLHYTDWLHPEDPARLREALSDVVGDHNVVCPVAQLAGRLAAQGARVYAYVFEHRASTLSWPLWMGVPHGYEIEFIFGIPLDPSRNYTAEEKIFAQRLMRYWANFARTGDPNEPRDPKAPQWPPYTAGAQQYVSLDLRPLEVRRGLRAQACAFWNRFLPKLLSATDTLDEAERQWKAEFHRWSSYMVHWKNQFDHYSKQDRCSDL

| Compound | Potency | activity change, negative = inhibition |
| --- | --- | --- |
| C1CCN(CN2CCCCC2)CC1 | inactive | – |
| O=C(CCN1CCN(CCO)CC1)N1c2ccccc2Sc2ccc(C(F)(F)F)cc21 | inactive | – |
| Nc1nc2ccc([N+](=O)[O-])cc2s1 | inactive | – |
| O=Cc1ccc(Cl)c([N+](=O)[O-])c1 | inactive | – |
| COC(=O)c1ccccc1OC | inactive | – |
| COC(=O)C1=C(C)NC(C)=C(C(=O)OCCc2ccc(N3CCN(C(c4ccccc4)c4ccccc4)CC3)cc2)C1c1cccc([N+](=O)[O-])c1 (stereo not drawn) | inactive | – |
| CCCCOCCOCCSC#N | inactive | – |
| CC1(C)C(=O)N(Br)C(=O)N1Br | inactive | – |
| C[Si]1(C)O[Si](C)(C)O[Si](C)(C)O[Si](C)(C)O[Si](C)(C)O1 | inactive | – |
| Brc1ccccn1 | inactive | – |
| CC(C)(O)C(=O)c1ccccc1 | inactive | – |
| COc1cc(/C=C/C(=O)CC(=O)/C=C/c2ccc(O)c(OC)c2)ccc1O | inactive | – |
| O=S(=O)(O)CCCN1CCOCC1 | inactive | – |
| CC1(C)CC(OC(=O)CCCCCCCCC(=O)OC2CC(C)(C)NC(C)(C)C2)CC(C)(C)N1 | – | 0.16% [at 23.6 µM] (inactive) |
| CCc1cc(C(C)(C)C)c(O)c(C(C)(C)C)c1 | inactive | – |
| CN(C)Cc1ccccc1 | inactive | – |
| NC(=O)c1ccccc1Cl | inactive | – |
| COc1ccc(/C(C)=C/C(=O)O)c(OC)c1 | inactive | – |
| O=C(O)CCCCCCCCCC(=O)O | inactive | – |

| Compound | Potency | activity change, negative = inhibition |
| --- | --- | --- |
| O=C(NCC1CN(c2ccc(N3CCOCC3=O)cc2)C(=O)O1)c1ccc(Cl)s1 (stereo not drawn) | inactive | – |
| CO[Si](CCCOCC1CO1)(OC)OC (stereo not drawn) | inactive | – |
| CC1(C)S[C@@H]2[C@H](NC(=O)[C@H](N)c3ccccc3)C(=O)N2[C@H]1C(=O)O | inactive | – |
| Cc1cc(NC(=O)C(=O)O)cc(C)c1Oc1ccc(O)c2c1CCC2 | inactive | – |
| O=[N+]([O-])c1cccc(C(F)(F)F)c1 | inactive | – |
| CCCCCCC(C)OC(=O)COc1nc(F)c(Cl)c(N)c1Cl (stereo not drawn) | inactive | – |
| CC1(C)S[C@@H]2[C@H](NC(=O)C(C(=O)O)c3ccccc3)C(=O)N2[C@H]1C(=O)O (stereo partly drawn) | inactive | – |
| O=C(O)CCC(=O)C(=O)O | inactive | – |
| C=C1CC[C@H](O)C/C1=C\C=C1/CCC[C@]2(C)[C@@H]([C@H](C)CCCC(C)C)CC[C@@H]12 | inactive | – |
| C[Si](C)O[Si](C)(C)O[Si](C)(C)O[Si](C)C | inactive | – |
| CCC(C)CO (stereo not drawn) | inactive | – |
| CN(C)CCN(C)CCN(C)C | inactive | – |
| Clc1ccc(C(c2ccccc2Cl)C(Cl)Cl)cc1 (stereo not drawn) | inactive | – |
| COC(=O)c1ccccc1O | inactive | – |
| Cc1cccc2c1ccc1ccccc12 | inactive | – |
| O=c1[nH]nc(-c2ccc([N+](=O)[O-])o2)o1 | inactive | – |
| Cc1noc(NS(=O)(=O)c2ccc(N)cc2)c1C | inactive | – |
| CCCCCCCC(=O)OC | inactive | – |
| CCCCCCCCCCCCS | inactive | – |
